This assay deals with Muscarinic acetylcholine receptor M4 (Rattus norvegicus) (UniProt P08485). Kind of assay: potentiation of acetylcholine response at rM4 – cell-based, analogs, calcium mobilization, Gqi5, SAR follow-up (AID 1923). The note with it: CHO-K1 rM4/Gqi5, calcium mobilization Fluo-4, ACh EC20. For orientation: A change in cytosolic calcium serves as a functional read-out for many receptors and channels.

Activity calls are given as the source filed them.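 How the source made its calls: active means compound that boosted calcium signal to a low acetylcholine dose in a dose-dependent way; inactive means the rest.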

Sequence of Muscarinic acetylcholine receptor M4 (Rattus norvegicus) (P08485 whole entry, looked up): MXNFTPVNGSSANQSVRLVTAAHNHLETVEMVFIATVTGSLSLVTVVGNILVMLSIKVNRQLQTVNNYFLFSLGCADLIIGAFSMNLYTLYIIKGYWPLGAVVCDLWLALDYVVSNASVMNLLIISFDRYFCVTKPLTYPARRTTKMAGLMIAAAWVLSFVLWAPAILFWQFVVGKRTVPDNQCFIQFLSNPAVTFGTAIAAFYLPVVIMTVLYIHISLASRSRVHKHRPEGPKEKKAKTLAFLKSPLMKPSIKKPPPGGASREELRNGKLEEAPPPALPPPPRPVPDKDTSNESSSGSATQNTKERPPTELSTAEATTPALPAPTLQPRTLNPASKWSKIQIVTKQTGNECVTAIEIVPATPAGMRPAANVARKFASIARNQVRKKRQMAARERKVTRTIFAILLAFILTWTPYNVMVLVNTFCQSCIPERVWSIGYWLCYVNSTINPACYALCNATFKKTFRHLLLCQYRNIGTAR

Regarding `Cc1cc(OCCN2CCOCC2)nc2sc(C(=O)NC(C)C)c(N)c12`, the outcome is “active; fitted 7.15 uM”.

Consider `COc1ccc(CNC(=O)c2sc3nc(OCc4ccncc4)cc(C)c3c2N)cc1`, for which the outcome is “active; fitted 1.97 uM”.

As for `Cc1cc(OCCN2CCOCC2)nc2sc(C(=O)NC(C)(C)C)c(N)c12`, the outcome was “active; fitted 8.73 uM”.

In the case of `COc1ccc(CNC(=O)c2sc3nc(OCCN4CCOCC4)cc(C)c3c2N)cc1`, the outcome was “active; fitted 6.47 uM”.

For `COc1ccc(CNC(=O)c2sc3nc(OCc4ccccn4)cc(C)c3c2N)cc1`, the outcome was “active; fitted 1.77 uM”.

For `COc1ccc(CNC(=O)c2sc3nc(OCCN(C)C)cc(C)c3c2N)cc1`, the outcome was inactive.

With `COc1ccc(CNC(=O)c2sc3nc(OCC4CCCN(C)C4)cc(C)c3c2N)cc1` (configuration not stated), the result was inactive.

For the compound `COc1ccc(CNC(=O)c2sc3nc(OCCN4CCCC4)cc(C)c3c2N)cc1`, the outcome was “active; fitted 8.24 uM”.

With `Cc1cc(OCCCN(C)C)nc2sc(C(=O)NCc3cc(F)ccc3F)c(N)c12`, the outcome is “active; fitted 2.75 uM”.

On to `Cc1cc(OCc2ccncc2)nc2sc(C(=O)NCc3cccc(F)c3F)c(N)c12`, for which the outcome is “active; fitted 1.61 uM”.

Take `COc1ccc(CNC(=O)c2sc3nc(OC(C)C)cc(C)c3c2N)cc1`: the result was inactive.

Turning to `Cc1cc(OCCN2CCOCC2)nc2sc(C(=O)Nc3ccccc3)c(N)c12`, the outcome is “active; fitted 5.81 uM”.

For the compound `COCCCNC(=O)c1sc2nc(OCCN3CCOCC3)cc(C)c2c1N`, the outcome is “active; fitted 6.25 uM”.

Turning to `COc1ccc(CNC(=O)c2sc3nc(OCCCN(C)C)cc(C)c3c2N)cc1`, the result was inactive.

For the compound `Cc1cc(OCc2ccncc2)nc2sc(C(=O)NCc3cc(F)ccc3F)c(N)c12`, the outcome was “active; fitted 1.58 uM”.

With `COc1ccc(CNC(=O)c2sc3nc(OCc4cccnc4)cc(C)c3c2N)cc1`, the outcome was “active; fitted 2.21 uM”.

`CCCCCOc1cc(C)c2c(N)c(C(=O)NCc3ccc(OC)cc3)sc2n1`: the result was inactive.

In the case of `Cc1cc(OCc2ccccn2)nc2sc(C(=O)NCc3cc(F)ccc3F)c(N)c12`, the result was inactive.

Take `Cc1cc(OCCCN(C)C)nc2sc(C(=O)NC3COC3)c(N)c12`: the outcome was “active; fitted 2.58 uM”.

Turning to `Cc1cc(OCCN2CCOCC2)nc2sc(C(=O)NC3COC3)c(N)c12`, the outcome is “active; fitted 7.42 uM”.

As for `Cc1cc(OCc2ccccn2)nc2sc(C(=O)NCc3cccc(F)c3F)c(N)c12`, the outcome was “active; fitted 5.4 uM”.

For `CCCOc1cc(C)c2c(N)c(C(=O)NCc3ccc(OC)cc3)sc2n1`, the outcome was inactive.
